Measurements taken from the supplement of paper PMC11732987, “Enantioselective OTUD7B fragment discovery through chemoproteomics screening and high-throughput optimisation” (Communications Chemistry, 2025).

Experiments:
Test in all cases: log2 ratio of Biotin-Ahx-Ub-VS probe labelling (fragment/DMSO); higher = less target engagement (more negative = stronger competition), active = hit call of the paper (q ≤ 0.05, log2 ratio ≤ -1)
Conditions in all cases: compound concentration: 200 uM; treatment time: 3 h
[1] = molecular target: T1, USP42 (UniProt Q9H9J4)
T1 sequence (whole entry): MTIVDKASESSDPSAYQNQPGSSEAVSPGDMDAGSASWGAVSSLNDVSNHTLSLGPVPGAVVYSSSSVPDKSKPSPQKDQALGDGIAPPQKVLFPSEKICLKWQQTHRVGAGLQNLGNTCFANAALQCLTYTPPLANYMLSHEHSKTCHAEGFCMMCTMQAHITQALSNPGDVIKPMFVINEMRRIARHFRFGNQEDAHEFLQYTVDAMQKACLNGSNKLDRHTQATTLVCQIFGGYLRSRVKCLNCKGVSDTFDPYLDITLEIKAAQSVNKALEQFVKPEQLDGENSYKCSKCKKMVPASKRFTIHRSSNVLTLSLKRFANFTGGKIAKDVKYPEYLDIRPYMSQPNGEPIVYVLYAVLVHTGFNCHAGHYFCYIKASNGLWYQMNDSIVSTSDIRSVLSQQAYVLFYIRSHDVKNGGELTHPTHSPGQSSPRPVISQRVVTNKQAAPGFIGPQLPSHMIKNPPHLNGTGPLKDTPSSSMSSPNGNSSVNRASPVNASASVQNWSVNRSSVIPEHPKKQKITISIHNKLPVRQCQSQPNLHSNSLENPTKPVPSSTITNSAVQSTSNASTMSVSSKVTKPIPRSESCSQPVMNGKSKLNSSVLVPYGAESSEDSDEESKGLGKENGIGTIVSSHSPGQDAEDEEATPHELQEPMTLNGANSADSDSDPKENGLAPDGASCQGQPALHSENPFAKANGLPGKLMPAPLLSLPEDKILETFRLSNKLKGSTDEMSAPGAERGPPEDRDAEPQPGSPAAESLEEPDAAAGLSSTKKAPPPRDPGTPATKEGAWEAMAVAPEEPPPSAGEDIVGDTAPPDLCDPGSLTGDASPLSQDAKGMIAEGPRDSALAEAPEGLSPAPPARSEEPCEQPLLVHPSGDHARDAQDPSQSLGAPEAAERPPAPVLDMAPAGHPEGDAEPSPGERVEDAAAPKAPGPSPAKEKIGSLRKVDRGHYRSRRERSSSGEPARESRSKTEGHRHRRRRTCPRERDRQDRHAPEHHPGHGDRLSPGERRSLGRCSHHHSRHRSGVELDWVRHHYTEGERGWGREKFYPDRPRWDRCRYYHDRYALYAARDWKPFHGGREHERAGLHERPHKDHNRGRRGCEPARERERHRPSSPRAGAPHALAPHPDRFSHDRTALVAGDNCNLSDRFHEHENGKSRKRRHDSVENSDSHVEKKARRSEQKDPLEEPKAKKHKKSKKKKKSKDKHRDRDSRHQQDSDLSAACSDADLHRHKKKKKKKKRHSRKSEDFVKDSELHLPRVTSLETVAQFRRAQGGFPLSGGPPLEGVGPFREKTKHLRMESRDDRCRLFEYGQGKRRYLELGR
How it was run: (§1)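 Average log2 ratios of fragment over vehicle were obtained by unpaired t-test from global-median-normalised Spectronaut label-free quantities. Proteins with ≥2 unique peptides were included. HEK293T lysate (495 µg per sample) was treated in triplicate with fragment at 200 µM or vehicle for 3 h, then with Biotin-Ahx-Ub-VS at 0.5 µM final for 1 h, and labelled DUBs were NeutrAvidin-enriched and run by diaPASEF LC-MS/MS.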

[2] = molecular target: USP46 (UniProt P62068)
How it was run: as §1

[3] = molecular target: T2, USP47 (UniProt Q96K76)
T2 sequence (whole entry): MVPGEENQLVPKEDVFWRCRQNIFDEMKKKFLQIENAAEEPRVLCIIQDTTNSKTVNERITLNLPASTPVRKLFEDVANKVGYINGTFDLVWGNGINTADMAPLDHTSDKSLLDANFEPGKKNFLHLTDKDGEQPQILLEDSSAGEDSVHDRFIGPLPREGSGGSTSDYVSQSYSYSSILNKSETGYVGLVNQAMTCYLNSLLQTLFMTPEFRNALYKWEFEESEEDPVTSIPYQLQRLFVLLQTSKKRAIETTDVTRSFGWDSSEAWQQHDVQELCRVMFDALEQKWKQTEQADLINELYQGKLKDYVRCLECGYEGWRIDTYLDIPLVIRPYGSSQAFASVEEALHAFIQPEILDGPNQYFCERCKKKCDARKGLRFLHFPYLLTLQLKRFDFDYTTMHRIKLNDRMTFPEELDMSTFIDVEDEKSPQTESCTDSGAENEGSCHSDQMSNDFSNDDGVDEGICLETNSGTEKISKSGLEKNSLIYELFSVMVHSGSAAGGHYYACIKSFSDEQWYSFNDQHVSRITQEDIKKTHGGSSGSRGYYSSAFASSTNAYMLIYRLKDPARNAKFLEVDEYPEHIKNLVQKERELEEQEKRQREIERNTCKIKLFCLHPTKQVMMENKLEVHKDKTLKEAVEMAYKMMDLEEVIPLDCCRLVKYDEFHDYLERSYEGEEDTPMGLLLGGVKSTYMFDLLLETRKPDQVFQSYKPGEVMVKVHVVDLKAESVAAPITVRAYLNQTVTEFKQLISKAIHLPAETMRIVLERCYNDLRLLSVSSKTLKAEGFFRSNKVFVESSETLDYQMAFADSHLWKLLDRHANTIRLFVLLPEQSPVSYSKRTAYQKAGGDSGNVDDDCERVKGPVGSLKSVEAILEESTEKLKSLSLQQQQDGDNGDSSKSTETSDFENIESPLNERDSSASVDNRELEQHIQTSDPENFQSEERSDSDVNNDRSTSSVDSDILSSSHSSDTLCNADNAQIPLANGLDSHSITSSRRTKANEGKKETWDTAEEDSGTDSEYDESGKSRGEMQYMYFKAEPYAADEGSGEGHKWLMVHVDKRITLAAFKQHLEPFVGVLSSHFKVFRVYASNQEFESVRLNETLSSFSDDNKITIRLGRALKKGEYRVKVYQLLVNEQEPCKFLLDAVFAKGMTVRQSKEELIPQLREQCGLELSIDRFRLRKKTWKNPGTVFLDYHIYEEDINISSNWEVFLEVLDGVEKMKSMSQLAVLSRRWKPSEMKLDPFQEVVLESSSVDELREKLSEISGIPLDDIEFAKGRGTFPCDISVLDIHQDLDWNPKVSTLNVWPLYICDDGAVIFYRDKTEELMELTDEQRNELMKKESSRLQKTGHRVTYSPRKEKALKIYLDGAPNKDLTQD
How it was run: as §1

[4] = molecular target: T3, USP48 (UniProt Q86UV5)
T3 sequence (whole entry): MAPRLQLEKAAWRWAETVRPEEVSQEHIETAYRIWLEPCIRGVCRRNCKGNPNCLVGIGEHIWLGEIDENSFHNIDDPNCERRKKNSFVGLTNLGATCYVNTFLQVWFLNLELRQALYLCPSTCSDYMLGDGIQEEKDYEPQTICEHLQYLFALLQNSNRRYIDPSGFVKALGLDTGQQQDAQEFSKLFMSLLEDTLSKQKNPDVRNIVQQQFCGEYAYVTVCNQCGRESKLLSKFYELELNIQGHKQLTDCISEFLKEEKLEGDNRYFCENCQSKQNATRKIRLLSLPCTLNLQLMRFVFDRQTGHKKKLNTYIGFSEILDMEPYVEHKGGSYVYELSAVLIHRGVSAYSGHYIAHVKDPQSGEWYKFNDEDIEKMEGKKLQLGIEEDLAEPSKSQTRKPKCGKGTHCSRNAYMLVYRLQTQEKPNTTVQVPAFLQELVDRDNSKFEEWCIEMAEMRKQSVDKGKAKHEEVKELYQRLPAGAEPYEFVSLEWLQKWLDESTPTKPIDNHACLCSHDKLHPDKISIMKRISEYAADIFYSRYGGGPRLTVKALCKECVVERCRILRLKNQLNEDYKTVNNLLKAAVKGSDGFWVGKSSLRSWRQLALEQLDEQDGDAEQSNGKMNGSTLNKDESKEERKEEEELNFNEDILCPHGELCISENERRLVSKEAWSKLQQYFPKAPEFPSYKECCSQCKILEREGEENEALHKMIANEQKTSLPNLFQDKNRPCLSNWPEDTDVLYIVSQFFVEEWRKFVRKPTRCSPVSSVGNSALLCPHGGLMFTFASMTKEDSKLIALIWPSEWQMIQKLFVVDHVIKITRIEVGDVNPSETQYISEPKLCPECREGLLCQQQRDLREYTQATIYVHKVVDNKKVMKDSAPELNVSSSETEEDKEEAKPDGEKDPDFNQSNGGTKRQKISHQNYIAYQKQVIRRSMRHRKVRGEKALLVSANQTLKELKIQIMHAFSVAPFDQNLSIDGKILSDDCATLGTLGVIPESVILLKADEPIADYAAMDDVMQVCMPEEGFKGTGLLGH
How it was run: as §1

[5] = molecular target: T4, USP5 (UniProt P45974)
T4 sequence (whole entry): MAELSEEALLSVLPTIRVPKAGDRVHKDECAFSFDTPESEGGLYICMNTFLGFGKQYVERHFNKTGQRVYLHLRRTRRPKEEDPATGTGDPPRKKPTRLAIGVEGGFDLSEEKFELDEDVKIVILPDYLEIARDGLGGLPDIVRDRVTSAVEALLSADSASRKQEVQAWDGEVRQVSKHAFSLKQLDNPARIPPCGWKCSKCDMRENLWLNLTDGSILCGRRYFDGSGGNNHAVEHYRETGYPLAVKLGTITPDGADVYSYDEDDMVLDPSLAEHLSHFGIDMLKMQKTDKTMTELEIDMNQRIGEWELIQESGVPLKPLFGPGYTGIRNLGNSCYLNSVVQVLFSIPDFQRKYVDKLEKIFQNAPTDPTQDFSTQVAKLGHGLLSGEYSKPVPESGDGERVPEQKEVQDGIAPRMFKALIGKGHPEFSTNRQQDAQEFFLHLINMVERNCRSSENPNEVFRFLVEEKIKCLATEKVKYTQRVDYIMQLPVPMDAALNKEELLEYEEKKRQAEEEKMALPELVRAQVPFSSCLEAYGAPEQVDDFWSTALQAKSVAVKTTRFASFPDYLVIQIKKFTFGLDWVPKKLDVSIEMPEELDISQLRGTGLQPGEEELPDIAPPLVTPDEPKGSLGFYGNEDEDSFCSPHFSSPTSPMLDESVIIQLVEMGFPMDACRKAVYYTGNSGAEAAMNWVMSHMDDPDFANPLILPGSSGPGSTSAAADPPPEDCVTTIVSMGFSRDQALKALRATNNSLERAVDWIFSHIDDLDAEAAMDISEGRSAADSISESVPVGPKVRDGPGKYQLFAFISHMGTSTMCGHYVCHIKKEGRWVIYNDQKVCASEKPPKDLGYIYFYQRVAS
How it was run: as §1

[6] = molecular target: USP54 (UniProt Q70EL1)
How it was run: as §1

[7] = molecular target: USP7 (UniProt Q93009)
How it was run: as §1

[8] = molecular target: T5, USP8 (UniProt P40818)
T5 sequence (whole entry): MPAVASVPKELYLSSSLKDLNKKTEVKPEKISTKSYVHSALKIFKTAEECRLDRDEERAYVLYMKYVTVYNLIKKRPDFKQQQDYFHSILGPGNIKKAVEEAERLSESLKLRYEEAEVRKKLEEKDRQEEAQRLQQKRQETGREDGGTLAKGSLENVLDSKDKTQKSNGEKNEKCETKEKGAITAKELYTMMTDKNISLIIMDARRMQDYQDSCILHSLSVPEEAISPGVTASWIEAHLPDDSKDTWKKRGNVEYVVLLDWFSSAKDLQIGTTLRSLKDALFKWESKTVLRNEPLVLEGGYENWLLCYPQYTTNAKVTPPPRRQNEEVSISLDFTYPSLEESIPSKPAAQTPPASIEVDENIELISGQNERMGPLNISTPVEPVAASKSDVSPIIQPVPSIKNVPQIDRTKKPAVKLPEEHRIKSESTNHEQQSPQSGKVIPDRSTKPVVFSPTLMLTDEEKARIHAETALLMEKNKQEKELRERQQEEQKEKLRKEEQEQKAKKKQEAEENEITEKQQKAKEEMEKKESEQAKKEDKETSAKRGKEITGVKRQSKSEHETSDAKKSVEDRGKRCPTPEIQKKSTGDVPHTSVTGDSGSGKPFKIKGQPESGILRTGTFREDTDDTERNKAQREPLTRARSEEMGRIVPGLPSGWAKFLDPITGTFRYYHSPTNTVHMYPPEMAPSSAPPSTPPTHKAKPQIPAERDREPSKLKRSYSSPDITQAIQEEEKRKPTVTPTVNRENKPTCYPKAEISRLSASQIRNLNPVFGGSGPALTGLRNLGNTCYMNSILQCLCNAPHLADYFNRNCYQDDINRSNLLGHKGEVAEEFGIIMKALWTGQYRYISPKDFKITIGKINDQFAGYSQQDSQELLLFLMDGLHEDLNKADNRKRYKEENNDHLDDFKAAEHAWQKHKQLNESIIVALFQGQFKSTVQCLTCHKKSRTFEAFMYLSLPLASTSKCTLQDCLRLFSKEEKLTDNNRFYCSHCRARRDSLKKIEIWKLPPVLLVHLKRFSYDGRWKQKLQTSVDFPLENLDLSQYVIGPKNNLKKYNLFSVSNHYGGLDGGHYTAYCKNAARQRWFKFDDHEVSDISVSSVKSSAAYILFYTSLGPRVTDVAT
How it was run: as §1

[9] = molecular target: USP9X (UniProt Q93008)
How it was run: as §1

[10] = molecular target: UniProt O00487
How it was run: as §1

Measured: log2 ratio of Biotin-Ahx-Ub-VS probe labelling

Sequence of USP9X (Q93008 whole entry): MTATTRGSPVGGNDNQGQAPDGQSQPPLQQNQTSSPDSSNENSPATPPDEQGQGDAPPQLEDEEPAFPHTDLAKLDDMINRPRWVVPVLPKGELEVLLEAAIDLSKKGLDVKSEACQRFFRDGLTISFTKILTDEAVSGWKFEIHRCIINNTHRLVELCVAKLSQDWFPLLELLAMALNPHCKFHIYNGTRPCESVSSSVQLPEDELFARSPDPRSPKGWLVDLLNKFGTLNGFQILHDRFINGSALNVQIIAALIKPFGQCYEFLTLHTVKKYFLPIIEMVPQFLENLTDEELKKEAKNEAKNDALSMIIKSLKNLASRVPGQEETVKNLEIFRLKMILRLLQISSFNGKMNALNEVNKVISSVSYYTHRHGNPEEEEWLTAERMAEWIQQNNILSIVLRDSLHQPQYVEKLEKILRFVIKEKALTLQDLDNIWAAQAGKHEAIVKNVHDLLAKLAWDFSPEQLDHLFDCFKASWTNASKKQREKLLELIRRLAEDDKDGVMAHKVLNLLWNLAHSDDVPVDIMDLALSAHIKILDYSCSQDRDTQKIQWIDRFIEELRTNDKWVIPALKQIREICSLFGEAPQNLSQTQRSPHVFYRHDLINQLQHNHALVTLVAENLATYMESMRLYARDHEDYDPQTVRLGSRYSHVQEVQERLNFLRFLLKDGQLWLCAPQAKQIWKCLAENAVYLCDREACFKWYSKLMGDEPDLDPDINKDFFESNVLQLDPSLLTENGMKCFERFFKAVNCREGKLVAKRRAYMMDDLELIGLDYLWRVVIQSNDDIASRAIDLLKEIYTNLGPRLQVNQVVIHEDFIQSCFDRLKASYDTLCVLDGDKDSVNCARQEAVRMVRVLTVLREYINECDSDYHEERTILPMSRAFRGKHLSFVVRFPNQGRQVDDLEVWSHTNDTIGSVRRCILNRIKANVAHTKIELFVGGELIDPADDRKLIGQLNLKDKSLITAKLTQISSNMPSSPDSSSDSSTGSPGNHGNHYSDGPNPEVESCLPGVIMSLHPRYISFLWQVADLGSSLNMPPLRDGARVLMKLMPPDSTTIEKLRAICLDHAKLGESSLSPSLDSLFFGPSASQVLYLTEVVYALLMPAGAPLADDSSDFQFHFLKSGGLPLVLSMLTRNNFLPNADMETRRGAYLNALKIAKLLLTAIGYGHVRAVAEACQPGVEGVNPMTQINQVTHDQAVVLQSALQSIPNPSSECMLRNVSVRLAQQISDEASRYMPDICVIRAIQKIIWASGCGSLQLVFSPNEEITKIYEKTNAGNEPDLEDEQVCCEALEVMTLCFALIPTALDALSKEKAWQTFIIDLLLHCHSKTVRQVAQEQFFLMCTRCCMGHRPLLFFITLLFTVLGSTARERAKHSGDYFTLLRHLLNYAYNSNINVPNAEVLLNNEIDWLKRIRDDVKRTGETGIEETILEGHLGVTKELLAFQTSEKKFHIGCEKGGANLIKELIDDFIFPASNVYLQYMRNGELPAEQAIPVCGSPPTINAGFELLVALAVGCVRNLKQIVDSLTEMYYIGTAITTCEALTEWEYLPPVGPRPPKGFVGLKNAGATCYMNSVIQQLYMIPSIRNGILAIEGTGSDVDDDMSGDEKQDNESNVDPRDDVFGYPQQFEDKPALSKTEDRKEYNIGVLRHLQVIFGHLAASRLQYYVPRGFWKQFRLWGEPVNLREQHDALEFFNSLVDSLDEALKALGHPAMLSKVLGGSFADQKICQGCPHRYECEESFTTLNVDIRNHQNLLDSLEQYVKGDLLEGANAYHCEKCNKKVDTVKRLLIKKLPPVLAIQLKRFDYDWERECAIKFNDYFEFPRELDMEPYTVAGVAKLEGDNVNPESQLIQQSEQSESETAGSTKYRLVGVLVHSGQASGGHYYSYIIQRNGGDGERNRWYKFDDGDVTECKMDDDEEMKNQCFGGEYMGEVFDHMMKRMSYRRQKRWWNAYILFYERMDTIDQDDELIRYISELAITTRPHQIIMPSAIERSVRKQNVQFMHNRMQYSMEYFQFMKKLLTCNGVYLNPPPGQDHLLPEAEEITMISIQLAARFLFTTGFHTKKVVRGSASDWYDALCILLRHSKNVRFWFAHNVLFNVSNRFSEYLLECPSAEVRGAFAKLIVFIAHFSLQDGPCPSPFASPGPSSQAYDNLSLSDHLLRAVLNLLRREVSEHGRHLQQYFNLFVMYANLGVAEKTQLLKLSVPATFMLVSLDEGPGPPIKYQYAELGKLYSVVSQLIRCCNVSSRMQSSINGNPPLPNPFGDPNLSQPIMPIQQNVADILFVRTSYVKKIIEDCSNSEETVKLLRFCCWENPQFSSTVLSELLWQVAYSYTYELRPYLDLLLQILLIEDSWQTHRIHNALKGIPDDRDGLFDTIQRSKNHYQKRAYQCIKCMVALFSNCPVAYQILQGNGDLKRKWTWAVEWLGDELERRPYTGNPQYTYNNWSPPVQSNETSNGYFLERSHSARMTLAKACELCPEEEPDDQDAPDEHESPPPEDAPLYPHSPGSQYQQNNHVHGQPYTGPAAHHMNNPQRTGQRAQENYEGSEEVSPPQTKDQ
Sequence of USP46 (P62068 whole entry): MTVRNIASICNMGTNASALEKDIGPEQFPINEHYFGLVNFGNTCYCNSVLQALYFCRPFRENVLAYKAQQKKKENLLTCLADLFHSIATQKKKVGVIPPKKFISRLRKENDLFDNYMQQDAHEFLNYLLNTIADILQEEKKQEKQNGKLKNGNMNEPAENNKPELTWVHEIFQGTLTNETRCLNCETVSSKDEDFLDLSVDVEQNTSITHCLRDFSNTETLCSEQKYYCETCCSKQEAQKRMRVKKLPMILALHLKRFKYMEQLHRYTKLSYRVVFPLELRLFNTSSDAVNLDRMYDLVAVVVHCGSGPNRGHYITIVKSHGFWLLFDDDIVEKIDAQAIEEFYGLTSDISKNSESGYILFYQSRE
Sequence of USP7 (Q93009 whole entry, looked up): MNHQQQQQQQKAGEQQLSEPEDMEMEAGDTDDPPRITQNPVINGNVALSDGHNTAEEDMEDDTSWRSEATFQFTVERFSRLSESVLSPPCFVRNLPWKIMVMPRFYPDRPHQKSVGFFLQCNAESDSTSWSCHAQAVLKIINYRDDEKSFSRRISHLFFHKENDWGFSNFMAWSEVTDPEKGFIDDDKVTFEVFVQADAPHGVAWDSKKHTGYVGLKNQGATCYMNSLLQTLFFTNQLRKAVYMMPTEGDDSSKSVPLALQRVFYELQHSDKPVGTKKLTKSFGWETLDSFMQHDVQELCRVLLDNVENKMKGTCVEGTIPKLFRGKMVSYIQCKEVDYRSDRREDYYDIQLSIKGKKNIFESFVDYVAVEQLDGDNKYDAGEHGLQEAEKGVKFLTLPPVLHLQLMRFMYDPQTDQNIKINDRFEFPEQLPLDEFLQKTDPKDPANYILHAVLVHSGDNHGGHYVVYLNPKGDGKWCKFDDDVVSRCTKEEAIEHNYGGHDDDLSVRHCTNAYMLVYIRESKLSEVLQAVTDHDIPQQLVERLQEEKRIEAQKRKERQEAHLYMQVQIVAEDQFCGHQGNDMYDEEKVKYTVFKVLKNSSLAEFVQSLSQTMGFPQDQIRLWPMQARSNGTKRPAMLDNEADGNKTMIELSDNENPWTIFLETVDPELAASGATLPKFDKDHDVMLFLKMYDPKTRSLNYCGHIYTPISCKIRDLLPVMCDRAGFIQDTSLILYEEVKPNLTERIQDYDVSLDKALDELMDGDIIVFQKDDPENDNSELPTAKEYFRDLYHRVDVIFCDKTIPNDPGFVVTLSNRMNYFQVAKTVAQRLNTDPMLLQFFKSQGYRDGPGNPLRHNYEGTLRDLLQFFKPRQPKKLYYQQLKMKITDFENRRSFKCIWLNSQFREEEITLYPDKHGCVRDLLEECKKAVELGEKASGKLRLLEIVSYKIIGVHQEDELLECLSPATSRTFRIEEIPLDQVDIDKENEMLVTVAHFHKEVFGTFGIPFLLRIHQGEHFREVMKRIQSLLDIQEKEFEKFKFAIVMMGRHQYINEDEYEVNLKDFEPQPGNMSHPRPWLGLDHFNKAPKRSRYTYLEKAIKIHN
Sequence of UniProt O00487 (O00487 whole entry): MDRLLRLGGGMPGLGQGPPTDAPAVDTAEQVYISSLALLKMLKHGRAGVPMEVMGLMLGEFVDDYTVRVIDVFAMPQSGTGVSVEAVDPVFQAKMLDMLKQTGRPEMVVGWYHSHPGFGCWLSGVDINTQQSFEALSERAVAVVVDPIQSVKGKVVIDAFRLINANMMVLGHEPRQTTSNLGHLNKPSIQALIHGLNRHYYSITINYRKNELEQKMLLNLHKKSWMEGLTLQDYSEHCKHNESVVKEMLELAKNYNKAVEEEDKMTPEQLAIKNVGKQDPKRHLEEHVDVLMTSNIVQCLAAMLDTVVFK

O=C(O)C1Cc2ccccc2CN1C(=O)CCl (stereo not given)
inactive: [1] -0.449 | [2] -0.111 | [3] -0.301 | [4] -0.543 | [5] -0.0229 | [6] 0.788 | [7] -0.333 | [8] -0.283 | [9] -0.449 | [10] -0.262
